{"source": "the supplement of paper PMC9950053", "note": "Where a name gives a salt, the structure may show the parent alone.", "data": [{"system": "Danio rerio larvae (5 dpf)", "experiment": "1-h baseline activity (% time moving, periods 1-6) minus DMSO control (percentage points); higher = more locomotor activity than DMSO larvae", "conditions": "10 µM; exposure time: 3 h pre-incubation + 3 h imaging", "procedure": "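Wild-type 5 dpf zebrafish larvae (n=48 per drug, 96-well plates, 28.5 °C) were exposed to Tocris FDA-approved library compounds at 10 µM (0.1% DMSO) for 3 h before and 3 h during imaging. Images were taken every 6 s during visual (moving coloured lines) and acoustic stimuli, and larvae were tracked with the DeepLabCut-based Z-LaP Tracker. Each behavioural measure is the treated-group mean minus the DMSO vehicle control mean (n=844), in percentage points. This mapping covers compounds with 4-character plate codes.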", "values": [{"smiles": "Cc1cccc(CN2CCN(C(c3ccccc3)c3ccc(Cl)cc3)CC2)c1", "note": "(stereo not given) [Meclizine dihydrochloride]", "1-h baseline activity": 20.8}, {"smiles": "CC(C)Nc1cccnc1N1CCN(C(=O)c2cc3cc(NS(C)(=O)=O)ccc3[nH]2)CC1", "note": "[Delavirdine mesylate]", "1-h baseline activity": -4.01}, {"smiles": "CCCN(CCC)S(=O)(=O)c1ccc(C(=O)O)cc1", "note": "[Probenecid]", "1-h baseline activity": -2.34}, {"smiles": "C=C1[C@H](CO)[C@@H](O)C[C@@H]1n1cnc2c(=O)[nH]c(N)nc21", "note": "[Entecavir]", "1-h baseline activity": -2.24}, {"smiles": "CCN(Cc1ccncc1)C(=O)C(CO)c1ccccc1", "note": "(stereo not given) [Tropicamide]", "1-h baseline activity": -5.81}, {"smiles": "C[C@H](Cc1cc2c(c(C(N)=O)c1)N(CCCO)CC2)NCCOc1ccccc1OCC(F)(F)F", "note": "[Silodosin]", "1-h baseline activity": -3.52}, {"smiles": "Cc1nc(Nc2ncc(C(=O)Nc3c(C)cccc3Cl)s2)cc(N2CCN(CCO)CC2)n1", "note": "[Dasatinib]", "1-h baseline activity": -12.5}, {"smiles": "NC(=O)c1ncn([C@@H]2O[C@H](CO)[C@@H](O)[C@H]2O)n1", "note": "[Ribavirin]", "1-h baseline activity": 1.15}, {"smiles": "Clc1ccccc1C(c1ccccc1)(c1ccccc1)n1ccnc1", "note": "[Clotrimazole]", "1-h baseline activity": -22.9}, {"smiles": "Nc1nc(Cl)nc2c1ncn2[C@@H]1O[C@H](CO)[C@@H](O)[C@@H]1F", "note": "[Clofarabine]", "1-h baseline activity": -5.31}, {"smiles": "CN(C)CCc1c[nH]c2ccc(Cn3cncn3)cc12", "note": "[Rizatriptan benzoate]", "1-h baseline activity": -3.79}, {"smiles": "Nc1ncn([C@H]2C[C@H](O)[C@@H](CO)O2)c(=O)n1", "note": "[Decitabine]", "1-h baseline activity": 1.07}, {"smiles": "CC(CCc1ccc(O)cc1)NCCc1ccc(O)c(O)c1", "note": "(stereo not given) [Dobutamine hydrochloride]", "1-h baseline activity": -2.47}, {"smiles": "CC(C)(C#N)c1cc(Cn2cncn2)cc(C(C)(C)C#N)c1", "note": "[Anastrozole]", "1-h baseline activity": 1.59}, {"smiles": "CCCCC1=NC2(CCCC2)C(=O)N1Cc1ccc(-c2ccccc2-c2nnn[nH]2)cc1", "note": "[Irbesartan]", "1-h baseline activity": 1.48}, {"smiles": "CN/C(=N\\CCSCc1nc[nH]c1C)NC#N", "note": "[Cimetidine]", "1-h baseline activity": 0.11}, {"smiles": "CC(=O)O[C@]1(C(C)=O)CC[C@H]2[C@@H]3C=C(C)C4=CC(=O)CC[C@]4(C)[C@H]3CC[C@@]21C", "note": "[Megestrol Acetate]", "1-h baseline activity": -13.7}, {"smiles": "CCOC(=O)[C@H](CCc1ccccc1)N[C@@H](C)C(=O)N1[C@H](C(=O)O)C[C@@H]2CCC[C@@H]21", "note": "[Ramipril]", "1-h baseline activity": 1.29}, {"smiles": "C/C(O)=C(\\C#N)C(=O)Nc1ccc(C(F)(F)F)cc1", "note": "[Teriflunomide]", "1-h baseline activity": -8.94}, {"smiles": "CN1CCN2c3ncccc3Cc3ccccc3C2C1", "note": "(stereo not given) [Mirtazapine]", "1-h baseline activity": 11.7}, {"smiles": "COc1cccc2c1C(=O)c1c(O)c3c(c(O)c1C2=O)C[C@@](O)(C(=O)CO)C[C@@H]3O[C@H]1C[C@H](N)[C@H](O)[C@H](C)O1", "note": "[Doxorubicin hydrochloride]", "1-h baseline activity": -7.23}, {"smiles": "O=C(NCC1CCCCN1)c1cc(OCC(F)(F)F)ccc1OCC(F)(F)F", "note": "(stereo not given) [Flecainide acetate]", "1-h baseline activity": -0.107}, {"smiles": "CC(=O)Oc1ccccc1C(=O)O", "note": "[Aspirin]", "1-h baseline activity": -0.776}, {"smiles": "C#C[C@]1(O)CC[C@H]2[C@@H]3CCC4=CC(=O)CC[C@@H]4[C@H]3CC[C@@]21CC", "note": "[Levonorgestrel]", "1-h baseline activity": -8.79}, {"smiles": "CN1CCC[C@@H]1CCO[C@](C)(c1ccccc1)c1ccc(Cl)cc1", "note": "[Clemastine fumarate]", "1-h baseline activity": 1.06}, {"smiles": "OCCOCCN1CCN(C2=Nc3ccccc3Sc3ccccc32)CC1", "note": "[Quetiapine hemifumarate]", "1-h baseline activity": 9.62}, {"smiles": "COc1cc2nc(N3CCN(C(=O)C4COc5ccccc5O4)CC3)nc(N)c2cc1OC", "note": "(stereo not given) [Doxazosin mesylate]", "1-h baseline activity": -6.93}, {"smiles": "CC(c1cc2ccccc2s1)N(O)C(N)=O", "note": "(stereo not given) [Zileuton]", "1-h baseline activity": -1.65}, {"smiles": "C=CC(=O)N1CCC[C@@H](n2nc(-c3ccc(Oc4ccccc4)cc3)c3c(N)ncnc32)C1", "note": "[Ibrutinib]", "1-h baseline activity": -7.48}, {"smiles": "CS(=O)(=O)CCNCc1ccc(-c2ccc3ncnc(Nc4ccc(OCc5cccc(F)c5)c(Cl)c4)c3c2)o1", "note": "[Lapatinib]", "1-h baseline activity": -5.01}, {"smiles": "COc1ccccc1OCCNCC(O)COc1cccc2[nH]c3ccccc3c12", "note": "(stereo not given) [Carvedilol]", "1-h baseline activity": -12.4}, {"smiles": "COc1c(C)c2c(c(O)c1C/C=C(\\C)CCC(=O)OCCN1CCOCC1)C(=O)OC2", "note": "[Mycophenolate mofetil]", "1-h baseline activity": -3.96}, {"smiles": "CCOC(=O)C1=C(COCCN)NC(C)=C(C(=O)OC)C1c1ccccc1Cl", "note": "(stereo not given) [Amlodipine besylate]", "1-h baseline activity": 0.364}, {"smiles": "Cc1cc(C2CCCCC2)n(O)c(=O)c1", "note": "[Ciclopirox]", "1-h baseline activity": -1.84}, {"smiles": "CCc1c2c(nc3ccc(OC(=O)N4CCC(N5CCCCC5)CC4)cc13)-c1cc3c(c(=O)n1C2)COC(=O)[C@]3(O)CC", "1-h baseline activity": -6.2}, {"smiles": "CCOC(=O)[C@H](CCc1ccccc1)N[C@H]1CCc2ccccc2N(CC(=O)O)C1=O", "note": "[Benazepril hydrochloride]", "1-h baseline activity": 0.149}, {"smiles": "OC(CNCC(O)C1CCc2cc(F)ccc2O1)C1CCc2cc(F)ccc2O1", "note": "(stereo not given) [Nebivolol hydrochloride]", "1-h baseline activity": -2.33}, {"smiles": "CN1CCN(CCCN2c3ccccc3Sc3ccc(Cl)cc32)CC1", "note": "[Prochlorperazine dimaleate]", "1-h baseline activity": 4.26}, {"smiles": "NC(=O)N1c2ccccc2C=Cc2ccccc21", "note": "[Carbamazepine]", "1-h baseline activity": -4.18}, {"smiles": "Clc1ccc(COC(Cn2ccnc2)c2ccc(Cl)cc2Cl)c(Cl)c1", "note": "(stereo not given) [Miconazole nitrate]", "1-h baseline activity": -19.7}]}]}
